# Reference: PubChem BioAssay (NCATS)
# Values joined by “and” are separate entries in the source; they are usually repeats but may differ in a detail not shown here. Equal values may be shown once. Inconclusive results are not listed. Active and inactive are the calls of the source. Calls come from the whole dose curve; as a rule, active = well fitted inhibition curve with a large enough effect; inconclusive = small, poorly fitted or top-dose-only effect; inactive = flat fitted curve, though single readings scatter.
# Tested on: HaCat
# Test: Cytotoxic Profiling of Annotated Libraries Using Quantitative High-Throughput Screening (AID 1296008); note: nearly all actives have a fitted effect of over 60% in size
# Conditions: Five cell lines viability, CellTiter-Glo ATP luminescence, 48-72 h; max response: stronger effect = lower value
# How it was run: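 Compounds were pin-transferred onto cells and incubated 48 or 72 hr at 37 degree Celsius, 95% humidity. CellTiter-Glo was added, plates sat 10 min at room temperature, then ATP-coupled luminescence was imaged as the viability read-out.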
# % is set by controls: 0 for no effect and ±100 for the full control effect.
SMILES,outcome,max response
CCCCCCn1c(=O)c(C(=O)Nc2ccc(C(=O)OCCC)cc2)c(O)c2ccccc21,inactive,–
O=C(N1CCOCC1)N1CCN(c2ccc(Cl)cc2)CC1,inactive,–
Cc1cc(C(=O)CN2CCCC2)c(C)n1-c1ccc(F)cc1,–,1.57% (inactive) and -29% (inactive)
CCC(C)(OC(C)=O)C(=O)O[C@H]1[C@H](OC(C)=O)C[C@@H]2[C@@](C)([C@@H]3C[C@H]4C=CO[C@H]4O3)[C@H](C)C[C@H](OC(C)=O)[C@@]2(COC(C)=O)[C@@]12CO2 (stereo partly drawn),inactive,–
COC(=O)[C@@]12C(=O)C(C)C(=O)[C@]1(C)C(C)=C[C@H]1[C@]3(C=O)CC[C@H](OC(C)=O)C(C)(C)[C@H]3CC[C@@]12C (stereo partly drawn),inactive,–
Cn1ncnc1COc1nn2c(-c3c(F)cccc3F)nnc2cc1C1CCC1,inactive,–
C=C1[C@@H]2CC[C@@]3(C)[C@H](c4ccoc4)OC(=O)C[C@]13O[C@H]1CC(=O)C(C)(C)[C@H](C(OC(C)=O)C(=O)OC)[C@]12C (stereo partly drawn),inactive,–
COc1cc(C(=O)O[C@H]2[C@@H]3C=CO[C@@H](O[C@@H]4O[C@H](CO)[C@@H](O)[C@H](O)[C@H]4O)[C@@H]3[C@@]3(CO)O[C@@H]23)ccc1O,inactive,–
